In the library only some 7.5% were active in any assay of this set; here they are far more common.
ELG1 DNA repair – blocks ELG1-dependent DNA repair in HEK293T cells; Potency, µM (highest dose often 46.1 µM), for the others: at the highest dose activity change, negative = inhibition, usual class: inhibitors; AID 504467; actives 2.3% (n = 330,000); HEK293T ELG1-luciferase reporter, luminescence, 16 h; DNA damage induced by 5-fluorouridine; further: potency means the concentration at half of the fitted maximal effect; nearly all actives have a fitted effect of over 55% in size
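Reporter activity after DNA damage by 5-fluorouridine is monitored. Compound-treated cells incubate 16 hr at 37 °C, then ONE-Glo is added for 30 min before luminescence reading.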
TSHR antagonist – human thyrotropin receptor antagonism. P16473. TSHR-expressing cells, TSH-stimulated cAMP HTRF, 2 h; active compounds read low. activity change, negative = inhibition, % at 11.5 µM. actives 0.2% (n = 330,000);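 active means activity change below a set negative limit, meaning inhibition stronger than a set level, cut at about -70% in these data; inconclusive means activity change between two set negative limits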
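TSHR-expressing cells, 200/well, pre-treated with compound, then stimulated with EC80 TSH (4nM final) for 2 hours at 37 deg C. cAMP measured by competitive HTRF: anti-cAMP cryptate antibody in lysis buffer plus cAMP-d2, read after 30 minutes at room temperature.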
B2AR arrestin – beta2AR (human) beta-arrestin recruitment activity. P07550. beta-arrestin recruitment to beta2AR, cell-based reporter. Potency, µM (top dose mostly 46.1 µM), without a hit: top-dose activation, usual class: activators. actives 0.02% (n = 330,000);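 further: potency means the concentration at half of the fitted maximal effect; 0% = DMSO controls and full agonism = EC100 isoproterenol or metaproterenol; nearly all actives have a fitted effect of over 65% in size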
Target sequence (P07550 whole entry, looked up): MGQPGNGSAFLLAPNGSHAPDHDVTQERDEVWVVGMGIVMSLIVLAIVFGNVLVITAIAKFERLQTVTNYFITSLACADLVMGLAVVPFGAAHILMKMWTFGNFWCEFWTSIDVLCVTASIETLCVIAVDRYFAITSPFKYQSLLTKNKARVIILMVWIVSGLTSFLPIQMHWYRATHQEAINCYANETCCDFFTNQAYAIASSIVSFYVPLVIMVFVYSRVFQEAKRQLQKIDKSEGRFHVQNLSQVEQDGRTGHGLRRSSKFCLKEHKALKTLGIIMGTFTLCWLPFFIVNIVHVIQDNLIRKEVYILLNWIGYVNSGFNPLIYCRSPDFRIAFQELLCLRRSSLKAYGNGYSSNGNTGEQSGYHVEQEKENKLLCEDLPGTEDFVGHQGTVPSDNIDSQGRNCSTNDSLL
Gal4-VP16 FLuc – Gal4-VP16 reporter inhibition counter-screen; actives 3.5% (n = 310,000); Drosophila S2 Gal4-VP16 UAS-luciferase, luminescence, 20 h; Potency, µM (series often up to 53.6 µM), without a hit: at the highest dose activity, negative = inhibition, usual class: inhibitors;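 further: Gal4-VP16 expression switched on by copper sulfate through the metallothionein promoter; potency means the concentration at half of the fitted maximal effect; nearly all actives have a fitted effect of over 50% in size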
RORgamma inh – ROR gamma (mouse) transcription inhibition; AID 2551; Potency, µM (highest dose often 53.6 µM), inactives show at the top dose activity change, negative = inhibition, actives largely listed as inhibitors; Drosophila S2 Gal4-RORgamma UAS-luciferase reporter, 20 h; P51450; actives 5.4% (n = 310,000); further: potency means the concentration at half of the fitted maximal effect; nearly all actives have a fitted effect of over 60% in size
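Schneider cells (Drosophila), stable Gal4 DBD–ROR gamma + UAS-luc; 1 hr cmpd preincubation; Cu2+ induction 700 uM final; 20 hr ambient; luminescence.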
Numbers without * were called inactive; [ ] = remark or other dose. Unless noted, the call rests on the fitted dose curve; in most records, active means well fitted curve in the direction sought with a large enough effect; inconclusive means small, poorly fitted or top-dose-only effect, or another doubt; inactive means no such curve, though single readings can be large; an effect the other way counts as inactive or inconclusive. Unless noted, on the % scale 0 is the no-effect control and ±100 the full control effect.

CC(C)CCC(CCNCc1ccccn1)c1ccc(Cl)cc1 (centres undefined) was read as ELG1 DNA repair -27%, TSHR antagonist 7, B2AR arrestin 0%, Gal4-VP16 FLuc -13% and RORgamma inh 11µM*.
COc1ccc(/C(C)=N/NC(=O)c2ccccc2OCc2ccccc2)c(OC)c1 was read as ELG1 DNA repair inconclusive, TSHR antagonist 6, B2AR arrestin 0%, Gal4-VP16 FLuc -9% and RORgamma inh -14%.
`COC(=O)CNC(=S)NC(=O)c1ccc(C(C)(C)C)cc1` gave ELG1 DNA repair 11%, TSHR antagonist -11, B2AR arrestin -1%, Gal4-VP16 FLuc -22%[10 µM] and RORgamma inh 6.3µM*.
For Cc1ccc(O)c(NC(=S)NC(=O)C(C)C)c1 the results were ELG1 DNA repair 0%, TSHR antagonist 12, B2AR arrestin 0%, Gal4-VP16 FLuc -1% and RORgamma inh 11µM*.
`Cc1ccc(C(C)C)c(OCC(=O)N/N=C/c2cccn2C)c1` gave ELG1 DNA repair 18µM*, TSHR antagonist -5, B2AR arrestin -1%, Gal4-VP16 FLuc inconclusive and RORgamma inh inconclusive.
`O=c1cnc2cnc(N3CCOCC3)nc2n1Cc1ccc(F)cc1` gave Gal4-VP16 FLuc -8% and RORgamma inh -18%.
`C=CCc1cccc(/C=N/NC(=O)C(=O)Nc2ccc(C)cc2)c1O` gave ELG1 DNA repair -9%, TSHR antagonist -4, B2AR arrestin 0%, Gal4-VP16 FLuc 11µM* and RORgamma inh 2.2µM*.
Cc1cnc(CN2CCc3c([nH]c4ccccc34)C2CC(C)C)[nH]1 (centres undefined) was read as ELG1 DNA repair -7%, TSHR antagonist 15, B2AR arrestin 0%, Gal4-VP16 FLuc 11% and RORgamma inh -33%.
`CC1CCN(c2nc3ccc(C(=O)O)cc3s2)CC1` gave ELG1 DNA repair inconclusive, TSHR antagonist -3, B2AR arrestin -1%, Gal4-VP16 FLuc 1.4µM* and RORgamma inh 0.89µM*.
`Cc1ccc2c(c1)-c1c(ssc1=S)C(C)(C)N2C(=O)CSC1=NCCS1` gave ELG1 DNA repair 15%, TSHR antagonist -9, B2AR arrestin 0%, Gal4-VP16 FLuc -6% and RORgamma inh inconclusive.
For Cc1ccsc1C(=O)NNC(=S)NC1CCCCC1 the results were ELG1 DNA repair 29%, TSHR antagonist 5, B2AR arrestin 0%, Gal4-VP16 FLuc 11µM* and RORgamma inh -39%.
Screening COc1ccc2c(c1)c1ncn(Cc3ccc(F)cc3)c(=O)c1n2C returned ELG1 DNA repair -10%, TSHR antagonist -1, B2AR arrestin 0%, Gal4-VP16 FLuc 1% and RORgamma inh 40%.
`CCN(CC)c1ccc(/C=N/NC(=O)c2ccco2)cc1` gave ELG1 DNA repair inconclusive, TSHR antagonist 9, B2AR arrestin 0%, Gal4-VP16 FLuc inconclusive and RORgamma inh 14µM*.
CCCc1cc(-c2[nH]ncc2-c2ccc3c(c2)OCCCO3)c(O)cc1OC was read as ELG1 DNA repair inconclusive, TSHR antagonist 5, B2AR arrestin 0%, Gal4-VP16 FLuc inconclusive and RORgamma inh 3.5µM*.
`FC(F)(F)C(F)(F)C(F)(F)C(F)(F)C(F)(F)C(F)(F)F` gave Gal4-VP16 FLuc 2% and RORgamma inh -1%.
For Cc1cc(C)nc(N/N=C/c2sccc2C)n1 the results were ELG1 DNA repair inconclusive, TSHR antagonist 1, B2AR arrestin 1%, Gal4-VP16 FLuc -23% and RORgamma inh inconclusive.
For O=C(N/N=C/C=C\c1cccc([N+](=O)[O-])c1)c1cccnc1 the results were ELG1 DNA repair inconclusive, TSHR antagonist -4, B2AR arrestin 0%, Gal4-VP16 FLuc inconclusive and RORgamma inh 6.3µM*.
Screening CCOC(=O)Cc1cc(=O)n2[nH]c(-c3ccccc3)c(-c3ccccc3)c2n1 returned ELG1 DNA repair -14%, TSHR antagonist 0, B2AR arrestin 0%, Gal4-VP16 FLuc 4% and RORgamma inh inconclusive.
`CCOc1ccc(CO[C@@H]2O[C@H](CO)[C@@H](O)[C@H](O)[C@H]2NC(C)=O)cc1OC` gave ELG1 DNA repair 21%, TSHR antagonist 2, B2AR arrestin 0%, Gal4-VP16 FLuc -11% and RORgamma inh 9%.
`C=C1C(=O)O[C@@H]2C[C@@H](C)[C@@H]3C=CC(=O)[C@@]3(C)[C@@H](OC(C)=O)[C@H]12` gave ELG1 DNA repair inconclusive, TSHR antagonist 7, B2AR arrestin -1%, Gal4-VP16 FLuc 1.3µM* and RORgamma inh 1.3µM*.
`Cc1cccc(N2CCN(C(=O)CSc3ccc4c(c3)OCCO4)CC2)c1C` gave ELG1 DNA repair 11µM*, TSHR antagonist -9 and B2AR arrestin -1%.
CCCCC[C@]12Cc3ccccc3C(O1)c1c(cc(C)oc1=O)O2 was read as B2AR arrestin 0%[9.22 µM], Gal4-VP16 FLuc -5%[10 µM] and RORgamma inh -8%[10 µM].
For O=C(N/N=C1\CC2CC=CC12)c1ccc(O)cc1 (centres undefined) the results were ELG1 DNA repair 9%, TSHR antagonist 9, B2AR arrestin 0%, Gal4-VP16 FLuc 4.5µM* and RORgamma inh 2.5µM*.
For CC(/C=C/C(=O)c1ccc(C)cc1)=C\c1ccccc1 the results were ELG1 DNA repair inconclusive, TSHR antagonist -18, B2AR arrestin 0%, Gal4-VP16 FLuc -7% and RORgamma inh -16%.
CC(C(=O)NCC1CCCCC1)N1CCN(S(=O)(=O)c2cccs2)CC1 (centres undefined) was read as ELG1 DNA repair 3%, TSHR antagonist 4 and B2AR arrestin 0%.
Screening CN(C)/[N+]([O-])=N/Oc1cc(O/[N+]([O-])=N/N2CCCC2CO)c([N+](=O)[O-])cc1[N+](=O)[O-] (centres undefined) returned Gal4-VP16 FLuc -5% and RORgamma inh 21%.
Screening CCCCC(=O)NC(c1cccs1)c1cc(Cl)c2cccnc2c1O (centres undefined) returned ELG1 DNA repair inconclusive, TSHR antagonist 20, B2AR arrestin 0%, Gal4-VP16 FLuc 3.5µM* and RORgamma inh 2.5µM*.
`Cc1ccc2nc(SCC(=O)Nc3ccccc3N3CCOCC3)c(C#N)cc2c1` gave ELG1 DNA repair 4.1µM*, TSHR antagonist 8, B2AR arrestin 0%, Gal4-VP16 FLuc inconclusive and RORgamma inh -38%.
Screening CCOC(=O)Cc1csc(NC(=O)Nc2ccc(Cl)cc2)n1 returned ELG1 DNA repair 18µM*, TSHR antagonist -4, B2AR arrestin 0%, Gal4-VP16 FLuc -1% and RORgamma inh 36%.
Screening C/C=C/OC(=O)NC(c1ccccc1)[C@]1(C(C)=O)CCOC1=O (some centres undefined) returned Gal4-VP16 FLuc -7%[10 µM] and RORgamma inh 9%[10 µM].

Screening results as filed in PubChem.
